Binding signal data for twelve sequences are collected here from publication PMC11006913.

Changes are numbered by the printed parent chain.

Common to all, as to test: PBM; 200 nM protein, PBS
Conditions in all cases: dsDNA, one strand shown

In test [1] the target is NKX2-5 (Homo sapiens, UniProt P52952 125-210, R139K).
In test [2] the target is T1, NKX2-6 (Homo sapiens, UniProt A6NCS4 118-204, R150C).
T1 sequence: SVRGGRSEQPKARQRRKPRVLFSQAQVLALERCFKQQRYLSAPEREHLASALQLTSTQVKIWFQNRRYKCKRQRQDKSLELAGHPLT

Test [3] deals with T2, NKX2-6 (Homo sapiens, UniProt A6NCS4 118-204).
T2 sequence: T1 sequence with C33R

Test [4] concerns the target T3, NKX2-6 (Homo sapiens, UniProt A6NCS4 118-204, F151L).
T3 sequence: T1 sequence with C33R, F34L

Test [5] has as its target NKX3-2 (Homo sapiens, UniProt P78367 192-278, P234S).
Test [6] deals with NKX2-5 (Homo sapiens, UniProt P52952 125-210).
In test [7] the target is NKX3-2 (Homo sapiens, UniProt P78367 192-278).
The target in test [8] is HOXD13 (Homo sapiens, UniProt P35453 263-343, T313R).
For test [9], the target named is HOXD13 (Homo sapiens, UniProt P35453 263-343).
In test [10] the target is HOXD13 (Homo sapiens, UniProt P35453 263-343, T313A).
A further test concerns the target T4, NKX2-4 (Homo sapiens, UniProt Q9H2Z4 175-261, R246Q).
T4 sequence: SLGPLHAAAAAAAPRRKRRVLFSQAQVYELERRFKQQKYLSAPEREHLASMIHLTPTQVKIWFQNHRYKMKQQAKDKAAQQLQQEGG

The target in test [11] is ALX1 (Homo sapiens, UniProt Q15699 118-204, L144V).
Test [12] deals with ALX1 (Homo sapiens, UniProt Q15699 118-204, L144R).
Test [13] deals with ALX1 (Homo sapiens, UniProt Q15699 118-204).
The target in test [14] is ALX3 (Homo sapiens, UniProt O95076 139-225, N203Q).
Test [15] has as its target ALX3 (Homo sapiens, UniProt O95076 139-225).
For test [16], the target named is ALX3 (Homo sapiens, UniProt O95076 139-225, L168Q).
Test [17] addresses ALX3 (Homo sapiens, UniProt O95076 139-225, L168V).
The target in test [18] is ALX3 (Homo sapiens, UniProt O95076 139-225, N203S).
The target in test [19] is PROP1 (Homo sapiens, UniProt O75360 56-141).
In test [20] the target is PROP1 (Homo sapiens, UniProt O75360 56-141, R99H).
Test [21] deals with PROP1 (Homo sapiens, UniProt O75360 56-141, F88S).
Sequence of PROP1 (Homo sapiens, UniProt O75360 56-141, F88S) (O75360 56-141 F88S): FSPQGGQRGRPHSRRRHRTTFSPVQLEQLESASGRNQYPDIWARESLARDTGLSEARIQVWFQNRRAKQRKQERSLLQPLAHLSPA

Sequence of NKX3-2 (Homo sapiens, UniProt P78367 192-278, P234S) (P78367 192-278 P234S): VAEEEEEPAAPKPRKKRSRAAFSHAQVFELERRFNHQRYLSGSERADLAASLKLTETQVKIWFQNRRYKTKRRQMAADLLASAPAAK
Sequence of NKX3-2 (Homo sapiens, UniProt P78367 192-278) (P78367 192-278): as the sequence (P78367 192-278 P234S) above, with S43P counted along it
Sequence of NKX2-5 (Homo sapiens, UniProt P52952 125-210, R139K) (P52952 125-210 R139K): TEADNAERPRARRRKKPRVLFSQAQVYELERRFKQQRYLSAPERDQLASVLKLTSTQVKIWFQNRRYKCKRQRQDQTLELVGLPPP
Sequence of NKX2-5 (Homo sapiens, UniProt P52952 125-210) (P52952 125-210): as the sequence (P52952 125-210 R139K) above, with K15R counted along it
Sequence of HOXD13 (Homo sapiens, UniProt P35453 263-343) (P35453 263-343): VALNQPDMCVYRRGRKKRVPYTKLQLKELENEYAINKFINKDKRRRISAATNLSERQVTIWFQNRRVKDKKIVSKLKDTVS
Sequence of ALX1 (Homo sapiens, UniProt Q15699 118-204, L144R) (Q15699 118-204 L144R): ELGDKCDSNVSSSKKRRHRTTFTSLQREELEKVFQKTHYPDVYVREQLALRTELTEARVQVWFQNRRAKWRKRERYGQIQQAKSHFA
Sequence of ALX1 (Homo sapiens, UniProt Q15699 118-204, L144V) (Q15699 118-204 L144V): as the sequence (Q15699 118-204 L144R) above, with R27V counted along it
Sequence of ALX3 (Homo sapiens, UniProt O95076 139-225, L168Q) (O95076 139-225 L168Q): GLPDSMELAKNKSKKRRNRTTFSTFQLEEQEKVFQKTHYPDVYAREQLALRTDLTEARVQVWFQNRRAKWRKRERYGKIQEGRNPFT
Sequence of HOXD13 (Homo sapiens, UniProt P35453 263-343, T313A) (P35453 263-343 T313A): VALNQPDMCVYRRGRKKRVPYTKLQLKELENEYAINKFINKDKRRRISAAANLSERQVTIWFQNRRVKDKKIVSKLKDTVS
Sequence of ALX3 (Homo sapiens, UniProt O95076 139-225) (O95076 139-225): as the sequence (O95076 139-225 L168Q) above, with Q30L counted along it
Sequence of PROP1 (Homo sapiens, UniProt O75360 56-141) (O75360 56-141): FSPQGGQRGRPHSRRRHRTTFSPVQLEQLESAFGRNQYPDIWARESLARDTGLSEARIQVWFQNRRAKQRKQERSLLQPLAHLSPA
Sequence of ALX3 (Homo sapiens, UniProt O95076 139-225, L168V) (O95076 139-225 L168V): as the sequence (O95076 139-225 L168Q) above, with Q30V counted along it
Sequence of PROP1 (Homo sapiens, UniProt O75360 56-141, R99H) (O75360 56-141 R99H): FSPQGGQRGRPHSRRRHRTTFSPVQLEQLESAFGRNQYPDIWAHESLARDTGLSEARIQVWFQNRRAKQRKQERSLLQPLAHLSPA
Sequence of ALX3 (Homo sapiens, UniProt O95076 139-225, N203Q) (O95076 139-225 N203Q): as the sequence (O95076 139-225 L168Q) above, with Q30L, N65Q counted along it
Sequence of ALX1 (Homo sapiens, UniProt Q15699 118-204) (Q15699 118-204): as the sequence (Q15699 118-204 L144R) above, with R27L counted along it
Sequence of ALX3 (Homo sapiens, UniProt O95076 139-225, N203S) (O95076 139-225 N203S): as the sequence (O95076 139-225 L168Q) above, with Q30L, N65S counted along it
Sequence of HOXD13 (Homo sapiens, UniProt P35453 263-343, T313R) (P35453 263-343 T313R): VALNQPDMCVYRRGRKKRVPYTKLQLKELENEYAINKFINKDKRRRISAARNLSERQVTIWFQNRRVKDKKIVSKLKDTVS

On to AAGTGGGT, for which the binding signal with NKX2-5 [1] was 12.4 upbm affinity estimate (log intensity, higher = more binding, comparable within an allelic series); in the test with NKX2-6 [2], 11.6 upbm affinity estimate (log intensity, higher = more binding, comparable within an allelic series); in the test with NKX2-6 [3], 13.5 upbm affinity estimate (log intensity, higher = more binding, comparable within an allelic series); with NKX2-6 [4], 10.5 upbm affinity estimate (log intensity, higher = more binding, comparable within an allelic series); in the test with NKX3-2 [5] it was 12.7 upbm affinity estimate (log intensity, higher = more binding, comparable within an allelic series); with NKX2-5 [6], 12.3 upbm affinity estimate (log intensity, higher = more binding, comparable within an allelic series). In addition, the binding signal with NKX3-2 [7] is 12.8 upbm affinity estimate (log intensity, higher = more binding, comparable within an allelic series).
In the case of CCACGGCG, the binding signal with NKX2-5 [1] was 8.49 upbm affinity estimate (log intensity, higher = more binding, comparable within an allelic series); in the test with NKX2-6 [2] it was 9.16 upbm affinity estimate (log intensity, higher = more binding, comparable within an allelic series); in the test with NKX2-5 [6], 8.47 upbm affinity estimate (log intensity, higher = more binding, comparable within an allelic series).
For the sequence GCACTTAC, the binding signal with NKX2-5 [1] was 12.3 upbm affinity estimate (log intensity, higher = more binding, comparable within an allelic series); with NKX2-6 [2], 11.6 upbm affinity estimate (log intensity, higher = more binding, comparable within an allelic series); in the test with NKX2-6 [3], 13.3 upbm affinity estimate (log intensity, higher = more binding, comparable within an allelic series); with NKX2-6 [4], 10.6 upbm affinity estimate (log intensity, higher = more binding, comparable within an allelic series); with NKX3-2 [5], 12.7 upbm affinity estimate (log intensity, higher = more binding, comparable within an allelic series); with NKX3-2 [7] it was 12.8 upbm affinity estimate (log intensity, higher = more binding, comparable within an allelic series).
Take CAGGTCGC: the binding signal is 9.22 upbm affinity estimate (log intensity, higher = more binding, comparable within an allelic series) in the test with NKX2-5 [1]; 9.62 upbm affinity estimate (log intensity, higher = more binding, comparable within an allelic series) with HOXD13 [8]; 9.82 upbm affinity estimate (log intensity, higher = more binding, comparable within an allelic series) with HOXD13 [9]; 9.97 upbm affinity estimate (log intensity, higher = more binding, comparable within an allelic series) with HOXD13 [10]; 9.21 upbm affinity estimate (log intensity, higher = more binding, comparable within an allelic series) with NKX2-5 [6].
Consider CACACTTA, for which the binding signal with NKX2-5 [1] is 12.5 upbm affinity estimate (log intensity, higher = more binding, comparable within an allelic series); in the test with NKX2-6 [2] it was 11.7 upbm affinity estimate (log intensity, higher = more binding, comparable within an allelic series); with NKX2-6 [3] it was 13.5 upbm affinity estimate (log intensity, higher = more binding, comparable within an allelic series); with NKX2-6 [4] it was 10.9 upbm affinity estimate (log intensity, higher = more binding, comparable within an allelic series); with NKX3-2 [5], 12.6 upbm affinity estimate (log intensity, higher = more binding, comparable within an allelic series); in the test with NKX2-5 [6], 12.4 upbm affinity estimate (log intensity, higher = more binding, comparable within an allelic series). Besides, in the test with NKX3-2 [7], the binding signal is 12.7 upbm affinity estimate (log intensity, higher = more binding, comparable within an allelic series).
On to CACTTGTA, for which the binding signal was 12.5 upbm affinity estimate (log intensity, higher = more binding, comparable within an allelic series) with NKX2-5 [1]; 11.6 upbm affinity estimate (log intensity, higher = more binding, comparable within an allelic series) with NKX2-6 [2]; 13.4 upbm affinity estimate (log intensity, higher = more binding, comparable within an allelic series) with NKX2-6 [3]; 12.9 upbm affinity estimate (log intensity, higher = more binding, comparable within an allelic series) in the test with NKX2-4; 10.7 upbm affinity estimate (log intensity, higher = more binding, comparable within an allelic series) with NKX2-6 [4]; 12.3 upbm affinity estimate (log intensity, higher = more binding, comparable within an allelic series) in the test with NKX2-5 [6].
As for ACACGTGT, the binding signal is 9.32 upbm affinity estimate (log intensity, higher = more binding, comparable within an allelic series) in the test with NKX2-5 [1]; 6.61 upbm affinity estimate (log intensity, higher = more binding, comparable within an allelic series) with ALX1 [11]; 6.61 upbm affinity estimate (log intensity, higher = more binding, comparable within an allelic series) in the test with ALX1 [12]; 6.65 upbm affinity estimate (log intensity, higher = more binding, comparable within an allelic series) with ALX1 [13]; 9.25 upbm affinity estimate (log intensity, higher = more binding, comparable within an allelic series) with NKX2-5 [6].
Regarding CTAAGTAC, the binding signal with NKX2-5 [1] was 12.3 upbm affinity estimate (log intensity, higher = more binding, comparable within an allelic series); with NKX2-6 [2] it was 11.7 upbm affinity estimate (log intensity, higher = more binding, comparable within an allelic series); in the test with NKX2-6 [3] it was 13.4 upbm affinity estimate (log intensity, higher = more binding, comparable within an allelic series); with NKX2-6 [4] it was 10.5 upbm affinity estimate (log intensity, higher = more binding, comparable within an allelic series); with NKX3-2 [5] it was 12.5 upbm affinity estimate (log intensity, higher = more binding, comparable within an allelic series); with NKX2-5 [6], 12.2 upbm affinity estimate (log intensity, higher = more binding, comparable within an allelic series). For the same sequence, in the test with NKX3-2 [7], the binding signal is 12.6 upbm affinity estimate (log intensity, higher = more binding, comparable within an allelic series).
Take CGACCTCG: the binding signal in the test with NKX2-5 [1] is 9.01 upbm affinity estimate (log intensity, higher = more binding, comparable within an allelic series); in the test with ALX3 [14], 7.77 upbm affinity estimate (log intensity, higher = more binding, comparable within an allelic series); with ALX3 [15], 7.62 upbm affinity estimate (log intensity, higher = more binding, comparable within an allelic series); in the test with ALX3 [16], 7.78 upbm affinity estimate (log intensity, higher = more binding, comparable within an allelic series); in the test with ALX3 [17] it was 7.74 upbm affinity estimate (log intensity, higher = more binding, comparable within an allelic series); in the test with ALX3 [18] it was 7.75 upbm affinity estimate (log intensity, higher = more binding, comparable within an allelic series). Moreover, in the test with NKX2-5 [6], the binding signal is 9.16 upbm affinity estimate (log intensity, higher = more binding, comparable within an allelic series).
In the case of TAAGTGCA, the binding signal is 12.6 upbm affinity estimate (log intensity, higher = more binding, comparable within an allelic series) in the test with NKX2-5 [1]; 11.9 upbm affinity estimate (log intensity, higher = more binding, comparable within an allelic series) in the test with NKX2-6 [2]; 13.5 upbm affinity estimate (log intensity, higher = more binding, comparable within an allelic series) with NKX2-6 [3]; 10.9 upbm affinity estimate (log intensity, higher = more binding, comparable within an allelic series) with NKX2-6 [4]; 12.8 upbm affinity estimate (log intensity, higher = more binding, comparable within an allelic series) with NKX3-2 [5]; 12.4 upbm affinity estimate (log intensity, higher = more binding, comparable within an allelic series) with NKX2-5 [6]. The binding signal with NKX3-2 [7] is 12.9 upbm affinity estimate (log intensity, higher = more binding, comparable within an allelic series).
With AGTCCTTA, the binding signal with NKX2-5 [1] is 11.3 upbm affinity estimate (log intensity, higher = more binding, comparable within an allelic series); in the test with NKX2-6 [2], 10.8 upbm affinity estimate (log intensity, higher = more binding, comparable within an allelic series); with NKX2-5 [6], 11.2 upbm affinity estimate (log intensity, higher = more binding, comparable within an allelic series).
Consider GCGCGTCC, for which the binding signal with NKX2-5 [1] is 8.83 upbm affinity estimate (log intensity, higher = more binding, comparable within an allelic series); with NKX2-6 [2], 9.52 upbm affinity estimate (log intensity, higher = more binding, comparable within an allelic series); with PROP1 [19] it was 6.74 upbm affinity estimate (log intensity, higher = more binding, comparable within an allelic series); in the test with PROP1 [20], 6.79 upbm affinity estimate (log intensity, higher = more binding, comparable within an allelic series); with PROP1 [21] it was 6.63 upbm affinity estimate (log intensity, higher = more binding, comparable within an allelic series); with NKX3-2 [5] it was 10.6 upbm affinity estimate (log intensity, higher = more binding, comparable within an allelic series). For the same sequence, the binding signal with NKX2-5 [6] is 8.91 upbm affinity estimate (log intensity, higher = more binding, comparable within an allelic series); in the test with NKX3-2 [7], 10.6 upbm affinity estimate (log intensity, higher = more binding, comparable within an allelic series).
